Data on 39 sequences can be found in the supplement of paper PMC6555819.

The test system of the first assay is RXRa homodimer (NR concentration 180 nM). In words: PBM binding z-score (relative to random genomic background probes); higher = stronger binding; sequences stand for … in GC…GCGATTGACAGCGTAGAATGAAGG
An outline of the steps: (§1)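 Probes were double-stranded and carried 34-nt variable regions with direct-repeat seeds, single-nucleotide variants, half-site ablations and random human genomic background sequences, printed on custom Agilent 4×180K protein-binding microarrays. Arrays were incubated 1 h with ligand-free nuclear receptor dimers in PBS pH 7.4, 2% milk, 0.02% Triton X-100, 1 mM DTT, 0.2 mg/mL BSA and 0.4 mg/ml salmon testes DNA. Antibodies against each partner (one per run) detected binding, and scanned fluorescence was regression-normalized. Binding z-scores use the random background probes as reference.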
The sequence ATATGTAGGTTAAGGGACATTCAGGTTGGTTCGC registered a PBM binding z-score of 1.25.

For the sequence ATCTCTAGGTAACCAAGTTCAGTGAGTGCCGAAC, the PBM binding z-score turned out to be 0.412.

Consider GCACACAGGTGAAACGCAGGTAACTCAGGGTGGC, for which the PBM binding z-score was 0.954.

Turning to TCTAGTTGGTCACGGAGGTTACACACGACGGGTA, the PBM binding z-score was found to be 2.16.

TCTTGGAGATCAGCAGGTTAAGAAAGCTGGCCAA: the PBM binding z-score was 0.182.

Regarding ATATGTAGGTTATCGGGTCATGCAGTTTGCGCAT, the PBM binding z-score was 3.76.

The sequence GCAGACAGGTGAAACGCAGGTCACTCAGGGTGGC gave a PBM binding z-score of 2.43.

GCTGCTAGGTCAGGTTGGTCCGCTAACGGGTACG gave a PBM binding z-score of 0.839.

As to CGACCAAGGTCATAGGAGGTCAGTGAAGACAGAT, the PBM binding z-score worked out at 6.92.

Turning to CGTCCAAGGTCAGAGAGGTCAGTGGATGCCGAGT, the PBM binding z-score came to 5.46.

In turn, CGTCCAAGGCCAGCAGGTCAGTGAAAGCGACGTG had a PBM binding z-score of 0.648.

GCAGACAGGTGAAACGCAGGGAACTCAGGGTGGC had a PBM binding z-score of 0.587.

For CGTCCAAGGTCAGAGAGGTTAGTGAATGCCGAGT, the PBM binding z-score amounted to 3.73.

The sequence TAGCCTAGGTCATTGGCCCAGTATAGTACGCATC had a PBM binding z-score of 2.56.

On to GATACAGGGTCAAGGCCAGTGTACGCGTATTGAT, for which the PBM binding z-score turned out to be 6.4.

TGTCTAAGTTCAAAGGTAACGTAAGTATCCACAC yielded a PBM binding z-score of 5.62.

Regarding CTCGAAAGGTCGTGCTCAGGTGGGTATACCAAAC, the PBM binding z-score came to 4.59.

For the sequence CGAACTAGGTCATCCACGACAGTGAATACATTGA, the PBM binding z-score turned out to be 2.9.

As for ACTAGTTGGTCAGCTGAAGTCACACACAATTCGG, the PBM binding z-score was determined as 0.297.

TAATATAGGTAAACAGGTGAAAGTCCGTAAGTTA: the PBM binding z-score was found to be 1.26.

Consider CCTTACGGGTCGCGAGGTTATAGCACGACGAGCG, for which the PBM binding z-score was 4.

Turning to TCTAGGAGGCCAGAGGGTCACTCAAGAGGTACGG, the PBM binding z-score was found to be 2.66.

Sequence CCTACTGGGCAACGAAAGGTCATTGATTCAGTGA displayed a PBM binding z-score of 4.73.

AGCATGAGGTTAAGATCAGGGAAACAGAATACAT: the PBM binding z-score stood at 2.58.

With TAACCAAGGTGAGCTGAGGTCGTTGATCCAACTC, the PBM binding z-score is 1.58.

For the sequence TCATTTAGGTAAACAGGTGAAAGTCCGTAAGTTA, the PBM binding z-score is 0.903.

The sequence CCTCTGAGGACAACAGGAGGTCAGAGCTGCCAGA registered a PBM binding z-score of 1.78.

The sequence CAAACTAGGTCAAGCTCAAAGTCGGTTTGTGCCA registered a PBM binding z-score of 2.55.

On to GCTGCTACGTCAACTGATGGTCAGCTAAAGCTCG, for which the PBM binding z-score is -0.367.

Consider ACTTACGGGTGAACGAGGTTATAGCACGCGTATA, for which the PBM binding z-score worked out at 2.06.

ATCGAAAGGTCGACAAGGTGAGTATACACCGTTT: the PBM binding z-score stood at 4.36.

Sequence GGAACGAGGGCAAGGTGATAGCAGAGTTTGATGG returned a PBM binding z-score of 0.928.

In the case of CGTCCAAGGTCAGAGAGGTCAGAGAATGCCGAGT, the PBM binding z-score amounted to 6.16.

As for CCCAGTTGGTCAGGAGGTCACACACCGGATATGA, the PBM binding z-score stood at 4.6.

For the sequence ACTATTAGTTGAGGCGAGGGCAACCGATAGGTTG, the PBM binding z-score is 0.386.

ACAGACAGGTGCTGAAGGTAACTCAGGCTATCAT registered a PBM binding z-score of -0.0891.

GCTCGCAGGACAAGGTCAGAGCTTTGTCCGTAGA: the PBM binding z-score came out at 2.1.

On to CCGACTGGCGCAGAAAGGTTACCATACCATCCGG, for which the PBM binding z-score was determined as 1.66.

The sequence CCAGACAGGTGAAAGGTATCTCAGTCTGGTACGC yielded a PBM binding z-score of 0.972.

The subject of another assay is THRa:RXRa (NR concentration 90 nM, RXRa partner concentration 90 nM). The description is as above. An outline of the steps: as §1
The sequence ATATGTAGGTTAAGGGACATTCAGGTTGGTTCGC registered a PBM binding z-score of 1.14.

ATCTCTAGGTAACCAAGTTCAGTGAGTGCCGAAC: the PBM binding z-score turned out to be 1.52.

The sequence GCACACAGGTGAAACGCAGGTAACTCAGGGTGGC returned a PBM binding z-score of 1.47.

Consider TCTAGTTGGTCACGGAGGTTACACACGACGGGTA, for which the PBM binding z-score is 1.71.

Regarding TCTTGGAGATCAGCAGGTTAAGAAAGCTGGCCAA, the PBM binding z-score is 0.0283.

The sequence ATATGTAGGTTATCGGGTCATGCAGTTTGCGCAT returned a PBM binding z-score of 3.54.

On to GCAGACAGGTGAAACGCAGGTCACTCAGGGTGGC, for which the PBM binding z-score stood at 3.6.

GCTGCTAGGTCAGGTTGGTCCGCTAACGGGTACG returned a PBM binding z-score of 2.36.

Sequence CGACCAAGGTCATAGGAGGTCAGTGAAGACAGAT gave a PBM binding z-score of 5.03.

For the sequence CGTCCAAGGTCAGAGAGGTCAGTGGATGCCGAGT, the PBM binding z-score is 4.29.

Take CGTCCAAGGCCAGCAGGTCAGTGAAAGCGACGTG: the PBM binding z-score was found to be 1.3.

As to GCAGACAGGTGAAACGCAGGGAACTCAGGGTGGC, the PBM binding z-score turned out to be 0.258.

Sequence CGTCCAAGGTCAGAGAGGTTAGTGAATGCCGAGT had a PBM binding z-score of 3.45.

Take TAGCCTAGGTCATTGGCCCAGTATAGTACGCATC: the PBM binding z-score amounted to 2.76.

For GATACAGGGTCAAGGCCAGTGTACGCGTATTGAT, the PBM binding z-score is 3.55.

The sequence TGTCTAAGTTCAAAGGTAACGTAAGTATCCACAC registered a PBM binding z-score of 3.44.

Sequence CTCGAAAGGTCGTGCTCAGGTGGGTATACCAAAC showed a PBM binding z-score of 2.57.

Sequence CGAACTAGGTCATCCACGACAGTGAATACATTGA gave a PBM binding z-score of 2.79.

Consider ACTAGTTGGTCAGCTGAAGTCACACACAATTCGG, for which the PBM binding z-score was 0.346.

TAATATAGGTAAACAGGTGAAAGTCCGTAAGTTA registered a PBM binding z-score of 0.862.

For the sequence CCTTACGGGTCGCGAGGTTATAGCACGACGAGCG, the PBM binding z-score was found to be 2.25.

With TCTAGGAGGCCAGAGGGTCACTCAAGAGGTACGG, the PBM binding z-score was determined as 1.7.

In turn, CCTACTGGGCAACGAAAGGTCATTGATTCAGTGA registered a PBM binding z-score of 3.09.

For AGCATGAGGTTAAGATCAGGGAAACAGAATACAT, the PBM binding z-score is 2.66.

As to TAACCAAGGTGAGCTGAGGTCGTTGATCCAACTC, the PBM binding z-score came out at 4.65.

In turn, TCATTTAGGTAAACAGGTGAAAGTCCGTAAGTTA registered a PBM binding z-score of 1.52.

Take CCTCTGAGGACAACAGGAGGTCAGAGCTGCCAGA: the PBM binding z-score worked out at 3.92.

The sequence CAAACTAGGTCAAGCTCAAAGTCGGTTTGTGCCA had a PBM binding z-score of 3.2.

For GCTGCTACGTCAACTGATGGTCAGCTAAAGCTCG, the PBM binding z-score is -0.498.

On to ACTTACGGGTGAACGAGGTTATAGCACGCGTATA, for which the PBM binding z-score was determined as 2.39.

With ATCGAAAGGTCGACAAGGTGAGTATACACCGTTT, the PBM binding z-score was 3.65.

With GGAACGAGGGCAAGGTGATAGCAGAGTTTGATGG, the PBM binding z-score was 1.89.

The sequence CGTCCAAGGTCAGAGAGGTCAGAGAATGCCGAGT showed a PBM binding z-score of 4.53.

CCCAGTTGGTCAGGAGGTCACACACCGGATATGA had a PBM binding z-score of 3.52.

On to ACTATTAGTTGAGGCGAGGGCAACCGATAGGTTG, for which the PBM binding z-score is 2.43.

With ACAGACAGGTGCTGAAGGTAACTCAGGCTATCAT, the PBM binding z-score turned out to be 0.3.

The sequence GCTCGCAGGACAAGGTCAGAGCTTTGTCCGTAGA had a PBM binding z-score of 2.5.

On to CCGACTGGCGCAGAAAGGTTACCATACCATCCGG, for which the PBM binding z-score stood at 1.05.

On to CCAGACAGGTGAAAGGTATCTCAGTCTGGTACGC, for which the PBM binding z-score turned out to be 0.0736.
